Data published in PubChem BioAssay AID1775 (NMMLSC, 2009).
“And” between values parts separate entries of the source, which are not always exact repeats. Identical values can stand only once. The whole screen tested about 220,000 compounds, of which about 820 (0.37%) were called active. The sample holds actives, similar compounds and a random draw of the others, so the mix is not that of the screen. Rule as the data show it: active = fluorescence above about 47; inactive = the rest.

Experiment: green autofluorescence of compounds with avidin beads – biophysical, 488/530 nm, flow cytometry, artefact control, profiling panel (AID 1775)
Details: compound fluorescence 488/530 nm, at 10 µM, active compounds read high

Row | Compound | fluorescence (KMESF)
1 | Cc1c(NC(=S)Nc2ccccc2)c(=O)n(-c2ccccc2)n1C | 4 (inactive)
2 | O=C(CSc1ccc2nnc(-c3ccccc3)n2n1)N1CCCc2ccccc21 | 76 (active)
3 | CCOC(=O)c1oc2c(CN3CCN(C)CC3)c(O)ccc2c(=O)c1-c1ccc(Br)cc1 | 189 (active)
4 | O=C(CCCCCn1c(=O)[nH]c2ccccc2c1=O)NCCc1c[nH]c2ccccc12 | 14 (inactive)
5 | O=C(COC(=O)C12CC3CC(CC(C3)C1)C2)NCc1ccco1 | 56 (active)
6 | O=C(CCC1CCCN(Cc2ccc(O)c(Cl)c2)C1)NCc1ccccc1F (stereo not given) | 12 (inactive)
7 | O=C(c1cccc(S(=O)(=O)Nc2ccccc2Cl)c1)N1CCN(C(=O)c2ccco2)CC1 | 12 (inactive)
8 | COC(=O)CSc1ccc2nnc(CCNS(=O)(=O)c3ccc(C)cc3)n2n1 | 4 (inactive)
9 | COc1cc(CO)c(C2(CO)CCCC2)cc1OC | 36 (inactive)
10 | CC(C)=CC(=O)Nc1nnc(-c2ccc(F)cc2)s1 | 71 (active)
11 | S=C(NCCc1ccccc1)NCc1ccccc1Cl | 13 (inactive)
12 | Cc1nc(-c2ccc(Cl)cc2)sc1C1(C)CC(c2ccccc2F)=NO1 (stereo not given) | 7 (inactive)
13 | CC(C)(C)NC(=O)NCc1ccco1 | 6 (inactive)
14 | O=C(NCc1cccs1)c1ccc(Br)o1 | 12 (inactive)
15 | Cc1ccc(S(=O)(=O)N(C)CC(=O)NC2CCCC2)cc1 | 10 (inactive)
16 | O=C(COc1ccc(Cl)cc1)NCCC1=CCCCC1 | 51 (active)
17 | Cc1ccc(CCCOC(=O)C[N+]2(C)CCCC2)cc1 | 6 (inactive)
18 | CCOC(=O)CC(NC(=O)C1c2ccccc2Oc2ccccc21)c1ccc(C)cc1 (stereo not given) | 11 (inactive)
19 | CC(C)COC(=O)n1c(=O)oc2ccc(S(=O)(=O)N3CCCCC3)cc21 | 7 (inactive)
20 | O=C(Nc1ccc(-n2ccnc2P(=O)(O)c2ccccc2)cc1)c1ccccc1Br | 81 (active)
21 | COc1ccc(NC(=O)C2C3C=CC(C3)C2C(=O)NCc2ccccn2)c(OC)c1 (stereo not given) | 27 (inactive)
22 | CSc1ccc(CN2C(=O)NC3(CCCCCC3)C2=O)cc1 | 50 (active)

Row | Compound | fluorescence (KMESF)
23 | COC(=O)c1c(NC(=O)CN(c2ccc(C)c(C)c2)S(C)(=O)=O)sc2c1CCCC2 | 7 (inactive)
24 | COc1ccc(C2CC(c3ccccc3)Nc3ncnn32)cc1 (stereo not given) | 9 (inactive)
25 | CCOc1ccc2sc(NS(=O)(=O)c3ccc(N)cc3)nc2c1 | 4 (inactive)
26 | COC(=O)c1ccc(C2CC(=O)Nc3cc(OC)c(OC)cc32)cc1 (stereo not given) | 19 (inactive)
27 | CCN1CCN(Cc2c(O)ccc3c(=O)c(-c4ccc(OC)c(OC)c4)c(C(F)(F)F)oc23)CC1 | 16 (inactive)
28 | Cc1cc(Cl)ccc1NC(=S)N1CCC(C(N)=O)(N2CCCCC2)CC1 | 10 (inactive)
29 | Nc1c(-c2ccc(F)cc2)cnn1C1CCS(=O)(=O)C1 (stereo not given) | 7 (inactive)
30 | CN1CCN(Cc2c(O)ccc3c2oc(=O)c2ccccc23)CC1 | 22 (inactive)
31 | COc1ccc(S(=O)(=O)N2CCCCCC2)cc1C(=O)OCC(=O)Nc1cc(C)on1 | 11 (inactive)
32 | O=C1CC(Cc2ccc(Cl)cc2)C(=O)N1c1cc(Cl)ccn1 (stereo not given) | 3 (inactive)
33 | O=C(c1ccc(F)cc1)N1CCC(n2nnc3ccccc32)CC1 | 34 (inactive)
34 | CC1Cc2ccccc2N1S(=O)(=O)c1ccc(Cl)nc1 (stereo not given) | 4 (inactive)
35 | O=C(Nc1ccccc1Cl)c1ccccc1S(=O)(=O)c1ccccc1[N+](=O)[O-] | 11 (inactive)
36 | O=C(/C=C/Nc1ccccc1)c1cnc(-c2ccccc2)s1 | 49 (active)
37 | NC(=O)N/N=C\c1cccs1 | 12 (inactive)
38 | COc1ccc(Nc2ncc(F)c(N3CCOCC3)n2)cc1 | 5 (inactive)
39 | COC(=O)c1ccccc1OCC(=O)N1CCN(c2ccc(Cl)cc2)CC1 | 189 (active)
40 | CN=C(c1ccccc1)c1c(C)cccc1C | 1 (inactive)
41 | Cc1ccc(S(=O)(=O)N2CCOCC2)cc1C(=O)NC(=S)N(Cc1ccccc1)C(C)C | 4 (inactive)
42 | O=C(/C=C/c1ccco1)Nc1cccc(-c2nc3ccccc3[nH]2)c1 | 9 (inactive)
43 | CC(O)c1nc2ccccc2n1Cc1ccc([N+](=O)[O-])cc1 (stereo not given) | 7 (inactive)
44 | Cc1cc(N2CCN(c3ccc(F)cc3)CC2)n2ncnc2n1 | 9 (inactive)

Row | Compound | fluorescence (KMESF)
45 | COc1ccc(Br)cc1C(=O)Nc1cccc(C)c1C | 8 (inactive)
46 | O=C(NCc1csc(-c2cccs2)n1)C1CC1 | 2 (inactive)
47 | COc1cc(N2CCCC2)c(OC)cc1/C=C(/C#N)c1cccc(Br)c1 | 47 (active)
48 | Cc1c(CN2CCC(C)CC2)c(=O)n(-c2ccccc2)n1C | 9 (inactive)
49 | CCOc1ccc(S(=O)(=O)N/N=C(\C)c2ccc(Cl)c(Cl)c2Cl)cc1 | 7 (inactive)
50 | O=C(NC1CC1)c1ccc2c(c1)NC(=O)c1ccccc1S2 | 80 (active)
51 | CN(C)S(=O)(=O)Oc1ccccc1C(=O)Nc1ccccc1Cl | 81 (active)
52 | Cc1nnc(OCC(=O)NCCC2=CCCCC2)c2ccccc12 | 20 (inactive)
53 | CC(C)CC(=O)N1CCC(O)(CS(=O)(=O)Cc2ccccc2)CC1 | 7 (inactive)
54 | CCOC(=O)C(C)Sc1nnc(CSc2nc3nc(C)cc(C)n3n2)o1 (stereo not given) | 15 (inactive)
55 | COC(=O)CNC(=O)c1ccc(OC2CCN(C(=O)C3CC3)CC2)cc1 | 7 (inactive)
56 | O=C(O)CCC(=O)N(Cc1cccs1)Cc1cccs1 | 74 (active)
57 | O=C(COC(=O)CCC(=O)c1cccs1)NCc1ccco1 | 9 (inactive)
58 | N#CCSc1nn(-c2ccc(F)cc2)c(=S)s1 | 24 (inactive)
59 | COc1cccc(-c2ccc(SCC(=O)N3CCN(c4ccccc4)CC3)nn2)c1 | 8 (inactive)
60 | COC(=O)c1c(C)oc(C)c1S(=O)(=O)NCc1ccc(Cl)cc1 | 6 (inactive)
61 | CC1CCc2c(c3ccccc3[nH]c2=O)O1 (stereo not given) | 57 (active)
62 | CC(NC(=O)c1ccc(N2CCNCC2)c([N+](=O)[O-])c1)C12CC3CC(CC(C3)C1)C2 (stereo not given) | 9 (inactive)
63 | CCOC(=O)c1nc(C)n(-c2ccc(Cl)cc2Cl)n1 | 8 (inactive)
64 | CCCCN(Cc1ccccc1)C(=O)C1CCN(Cc2sccc2C)CC1 | 5 (inactive)
65 | CC(=O)NCC(=O)N(Cc1ccco1)C1(C(=O)NC2CCCC2)CCCCC1 | 6 (inactive)
66 | CCCCCCCCCCCCC(NC(C)=O)(C(=O)OCC)C(=O)OCC | 6 (inactive)

Row | Compound | fluorescence (KMESF)
67 | CC(C)(C)Nc1c(-c2cccs2)nc2ccccn12 | 9 (inactive)
68 | Cc1ccc(S(=O)(=O)CC(=O)Nc2c(C)n(C)n(-c3ccccc3)c2=O)cc1 | 12 (inactive)
69 | COc1ccc(-c2nnn(CC(=O)N(CCO)C(C(=O)NC3CCCC3)c3ccc(F)cc3)n2)cc1 (stereo not given) | 12 (inactive)
70 | O=C1CC(N2CCN(c3ccc(F)cc3)CC2)C(=O)N1c1ccccc1 (stereo not given) | 9 (inactive)
71 | CCOC(=O)c1c(/N=C/c2cc(C)ccc2O)sc2c1CCC2 | 14 (inactive)
72 | O=C(COc1ccc(Cl)cc1)N1CCN(c2cccc(C(F)(F)F)c2)CC1 | 20 (inactive)
73 | O=C(NC(=S)Nc1ccc(S(=O)(=O)N2CCOCC2)cc1)c1ccccc1[N+](=O)[O-] | 10 (inactive)
74 | Cc1ccc(C(=O)Nc2nnc(-c3ccncc3)s2)o1 | 9 (inactive)
75 | CCCN(CCC)C(=S)Nc1cc(C(=O)OC)ccc1C(=O)OC | 3 (inactive)
76 | Cc1ccccc1C(OCCN(C)C)C1CCCCC1 (stereo not given) | 13 (inactive)
77 | CC(C)Cn1cnc2c1c(=O)n(CC(O)c1ccccc1)c(=O)n2CC(C)C (stereo not given) | 67 (active)
78 | CS/C(=C\C(=O)c1ccco1)Nc1ccccc1Cl | 7 (inactive)
79 | O=C(O)Cc1csc(-c2cccc(Oc3ccccc3)c2)n1 | 6 (inactive) and 3 (inactive)
80 | CCOC(=O)/C=C/CN(C(=O)OC(C)(C)C)S(=O)(=O)N1CC=CC1 | 9 (inactive)
81 | O=S(=O)(NCCc1csc(-c2ccccc2)n1)c1cccnc1 | 5 (inactive)
82 | Fc1cccc(CSc2nnc3ccc(-c4ccncc4)nn23)c1 | 6 (inactive)
83 | Clc1ccc(C[n+]2cc(-c3ccccc3)n3c2CCC3)cc1 | 7 (inactive)
84 | COc1cc(NC(=S)NNC(=O)CC(C)C)c(OC)cc1Cl | 13 (inactive)
85 | Cc1ccc(-n2c(C)cc(C(=O)CSc3nnc4ccccn34)c2C)cc1 | 11 (inactive)
86 | CCCn1c(SCC(=O)N2CCc3ccccc32)nnc1-c1ccncc1 | 7 (inactive)
87 | O=C(CC12CC3CC(CC(C3)C1)C2)NCc1ccco1 | 11 (inactive)
88 | CSc1nc2nc(-c3cccc(C(F)(F)F)c3)ccn2n1 | 28 (inactive)

Row | Compound | fluorescence (KMESF)
89 | CC(C)Cn1c(CN(Cc2ccccc2)Cc2ccccc2)nc2c1c(=O)n(C)c(=O)n2C | 8 (inactive)
90 | COc1ccc(CCN2C(=O)N(c3ccc(OC)cc3)C(=O)C2CC(=O)Nc2ccc(OC)cc2)cc1 (stereo not given) | 6 (inactive)
91 | CCNC(=O)COc1cc(C)c(Br)c(C)c1 | 9 (inactive)
92 | Cn1c(SCc2c(F)cccc2Cl)nnc1-c1cnccn1 | 1 (inactive)
93 | CCC(C)(C)n1nnnc1C(c1cccs1)N1CCN(Cc2ccccc2)CC1 (stereo not given) | 5 (inactive)
94 | CN(CC(=O)NC1CCCCC1)S(=O)(=O)c1cccc2cccnc12 | 118 (active)
95 | CC(CCc1ccccc1)NC(=O)c1ccc(Br)o1 (stereo not given) | 8 (inactive)
96 | O=C(Nc1ccccc1)c1cccnc1Nc1ccccc1 | 8 (inactive)
97 | Fc1ccccc1C(c1nnnn1Cc1ccc2c(c1)OCO2)N1CCN(Cc2ccccc2)CC1 (stereo not given) | 5 (inactive)
98 | C=CCn1c(=S)sc2c(=O)[nH]c(C)nc21 | 3 (inactive)
99 | Cc1cccc(N2CC(C)Cn3c2nc2c3c(=O)n(CC(=O)OCc3ccccc3)c(=O)n2C)c1 (stereo not given) | 5 (inactive)
100 | O=C(NCCOc1ccccc1Cl)C(=O)Nc1ccccc1 | 2 (inactive)
101 | Cc1cc(C)nc(NC(=O)/C=C/c2ccc(Cl)cc2)n1 | 6 (inactive)
102 | CCn1ccnc1CN1CCCC(C(=O)c2ccc3c4c(cccc24)CC3)C1 (stereo not given) | 8 (inactive)
103 | COc1ccc(/C(=N\O)c2nccc3cc(OC)c(OC)cc23)cc1OC | 7 (inactive)
104 | OCCn1c(-c2ccccc2)csc1=Nc1ccccc1 | 3 (inactive)
105 | O=C(CCCCCN1C(=O)c2cccc3cccc(c23)C1=O)NCc1ccco1 | 4 (inactive)
106 | CNC(=S)NNC(=O)c1oc2nc(-c3ccccc3)cc(-c3ccco3)c2c1N | 7 (inactive)
107 | Cc1ccc(N/C=C/C(=O)c2ccccc2)cc1C | 14 (inactive)
108 | O=C(N/N=C/c1cccc2cccnc12)[C@H]1C[C@@H]1c1ccccc1 | 4 (inactive)
109 | Nc1c(-c2ccc(F)cc2)cnc2ncnn12 | 76 (active)
110 | CC(C)CCNC(=O)C(C)N(C(=O)Cn1nnc(-c2ccc(F)cc2)n1)C1CCCC1 (stereo not given) | 51 (active)
